Sampled rows, rich in hits. Any-hit rate of the full collection: about 12%.
BAZ2B inh: qHTS Assay for Inhibitors of BAZ2B; AlphaScreen BAZ2B-H3K14Ac peptide displacement; Potency, µM (titrated, usually from 114 µM), for inactives: at the top dose activity change, negative = inhibition, actives largely listed as inhibitors; 360,000 compounds, 4.4% hits; AID 504333, 2011; also: % is scaled to controls: 0 for no effect and ±100 for the full control effect; nearly all actives have a fitted effect of over 60% in size
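Compounds, titrated to a top concentration of 110 uM, were incubated 30 min at room temperature with preformed BAZ2B/acetyl-K14 H3 peptide complex (50 nM each). Proximity signal was measured by AlphaScreen after 20 min with beads.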
TDP1 block: qHTS Assay for Inhibitors of Tyrosyl-DNA Phosphodiesterase (TDP1); Tyrosyl-DNA phosphodiesterase 1 (Homo sapiens), Q9NUW8; recombinant TDP1, AlphaScreen DNA substrate cleavage; Potency, µM (highest dose often 130 µM), for the others: top-dose activity change, negative = inhibition, hits mostly inhibitors; 350,000 compounds, 0.28% hits; AID 485290, 2010; also: % is scaled to controls: 0 for no effect and ±100 for the full control effect; nearly all actives have a fitted effect of over 40% in size
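E. coli-derived human Tdp1, 1 nM final. Cpd preinc 15 min RT; substrate 15 nM final, 5 min RT; AS bead mix 10 ug/ml final, 10 min RT. Signal loss = tyrosine-FITC cleavage. No-enzyme wells = max signal.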
Sfp PPTase inh: qHTS Assay for Inhibitors of Bacillus subtilis Sfp phosphopantetheinyl transferase (PPTase); 4'-phosphopantetheinyl transferase ffp (Bacillus subtilis), Q9F4F7; 310,000 compounds, 3.5% hits; AID 1490, 2009; Potency, µM, for the others: largest response in the series, negative = inhibition, actives largely listed as inhibitors; Biochemical Sfp PPTase activity, qHTS;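 also: the enzyme is Sfp with the accession as filed and its product quenches rhodamine fluorescence; 0% = enzyme reaction without inhibitor and -100% = no enzyme wells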
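Fluorescence-quenching assay with 15 nM Sfp, 5 uM rhodamine-CoA and 12.5 uM BHQ-2-labelled ybbR peptide in pH 7.6 Hepes/MgCl2 buffer. Enzyme was pre-incubated with compound for 15 min at room temperature. Rate was taken from the 30-min fluorescence change (525/598 nm).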
JMJD2A Tudor: qHTS Assay for Inhibitors of JMJD2A-Tudor Domain. AID 504339, 2011. Potency, µM (series often up to 114 µM), for the others: at the top dose activity change, negative = inhibition, actives largely listed as inhibitors. Lysine-specific demethylase 4A (Homo sapiens), O75164. AlphaScreen JMJD2A-Tudor / H3K4me3 peptide binding. 390,000 compounds, 4.4% hits; also: % is scaled to controls: 0 for no effect and ±100 for the full control effect; nearly all actives have a fitted effect of over 50% in size
HP1b chromo inh: HTS for Inhibitors of HP1-beta Chromodomain Interactions with Methylated Histone Tails; Chromobox protein homolog 1 (Homo sapiens), P83916; AlphaScreen HP1-beta / biotin-H3K9me3 peptide binding; Potency, µM (top dose mostly 114 µM), without a hit: at the top dose activity change, negative = inhibition, hits mostly inhibitors; 390,000 compounds, 0.56% hits; also: nearly all actives have a fitted effect of over 70% in size
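AlphaScreen: HP1-beta (50 nM) preformed 30 min with biotin-H3(1-18)K9me3 peptide (50 nM) in PBS pH 7.4, 0.01% Tween-20. Compound added for 30 min at RT, then streptavidin donor/nickel chelate acceptor beads (10 ug/mL) for 30 min.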
G9a block: qHTS Assay for Inhibitors of Histone Lysine Methyltransferase G9a. AID 504332, 2011. Histone-lysine N-methyltransferase EHMT2 (Homo sapiens), Q96KQ7. Potency, µM (highest dose often 102 µM), without a hit: top-dose activity, negative = inhibition, usual class: inhibitors. G9a H3K9 monomethylation, AlphaScreen, 2 h. 350,000 compounds, 8.8% hits; also: % is scaled to controls: 0 for no effect and ±100 for the full control effect; nearly all actives have a fitted effect of over 75% in size
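Compounds were preincubated with 20 nM G9a for 15 min, after which biotinylated H3K9 peptide (500 nM) and SAM (20 uM) started a 2 h room-temperature reaction. Monomethylated product was quantified by antibody-based AlphaScreen chemiluminescence.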
Starred values were filed as active, the others as inactive; u = inconclusive; x = no result given; [ ] = remark or other dose. Calls follow the shape of the dose curve; as a rule, active = well fitted curve in the direction sought with a large enough effect; inconclusive = small, poorly fitted or top-dose-only effect, or another doubt; inactive = no such curve, though single readings can be large; an effect the other way counts as inactive or inconclusive. Potency is read from the fitted curve at half-maximal effect.

SMILES | BAZ2B inh | TDP1 block | Sfp PPTase inh | JMJD2A Tudor | HP1b chromo inh | G9a block
CN(C(=O)C=Cc1ccco1)c1ccccc1 | x | x | x | -16.0% | 15.3% | x
COc1cccc(-c2noc(COc3ccccc3Cl)n2)c1 | 297.4% | -14.7% | x | 238.5% | 218.4% | 158.4%[59 µM]
Cc1cc(-c2n[nH]c(=S)n2/N=C/C=C/c2ccccc2)n[nH]1 | u | 8.1% | -15.3% | 10µM* | u | 1.41µM*
O=C(CSc1ccc(Cl)cc1)NNC(=O)c1ccncc1 | -3.1% | 6.6% | x | -5.5% | 53.3% | -33.7%
O=C(NCCCNC(=O)c1ccccn1)c1ccc(Br)cc1 | 1.1% | 7.0%[56.1 µM] | 10.0% | -4.2% | 23.4% | 15.3%
O=C(CCc1nc2ccccc2[nH]1)N1CCc2ccccc2C1 | 5.3% | 1.3% | 4.5% | -20.7% | 13.5% | 89.1µM*
NS(=O)(=O)c1ccc(NC(=O)CSc2nc3c(cnn3-c3ccccn3)c(=O)[nH]2)cc1 | 8.6% | 3.4%[0.505 µM] | x | u | 14.5% | 39.8µM*
S=c1[nH]nc(CN2CCCCC2)n1Cc1ccccc1 | -22.8% | 2.3% | 15.0% | 12.6µM* | 20.7% | 22.4µM*
Cc1ccc(Cl)cc1NC(=O)C(NS(=O)(=O)c1ccc2c(c1)CCC(=O)N2)c1ccccc1 (stereo not drawn) | -26.4% | 8.1% | x | -19.2% | 20.0% | u
COc1ccc(CCN2C(=O)CN(C3CCCCCC3)C(=O)C2c2ccc(Cl)cc2)cc1OC (stereo not drawn) | -14.2% | 10.4% | x | -24.5% | -6.1% | -6.8%[59 µM]
COc1cccc(CNCCc2c[nH]c3ccccc23)c1OCc1ccccc1 | u | 1.8% | u | u | -20.8% | -3.8%[59 µM]
O=C(CNC(=O)c1cccc(F)c1)OCC(=O)N1CCCCC1 | -6.1% | 0.0% | -6.4% | -15.1% | 20.6% | 15.8µM*
CC[C@H](C)[C@H](NC(=O)OCc1ccccc1)C(=O)OCC(=O)Nc1ccc(N2CCOCC2)cc1 | u | x | x | -31.0% | -0.3% | -22.9%[2.33 µM]
CC1=NN(C(C#N)c2ccc(F)cc2)C(C)(C)C1 (stereo not drawn) | 7.3% | 2.7% | 6.9% | 1.4% | 56.9% | 8.1%
COc1ccccc1C(=O)NC1CCN(C(=S)NCCc2ccccc2)CC1 | -1.4% | 6.2% | 9.4% | u | -11.2% | -3.7%[0.501 µM]
CCCCN1C(=O)C(O)=C(C(C)=O)C1c1ccccc1 (stereo not drawn) | u | -3.6% | 5.5% | -27.2% | 6.7% | 50.1µM*
O=C(Nc1ccc(Nc2ccccc2)cc1)c1cc([N+](=O)[O-])ccc1Cl | 39.8µM* | 9.7% | 13.7% | u | 19.3% | -22.7%
CCOc1ccc(NC(=S)N(CCc2c(C)[nH]c3ccc(C)cc23)Cc2ccco2)cc1 | -6.4% | 2.6% | 9.3% | u | -4.3% | 70.8µM*
COc1ccc([N+](=O)[O-])cc1NS(=O)(=O)c1ccccc1 | -0.3% | -1.2% | 8.8% | -15.2% | 10.8% | 0.794µM*
C=CCn1c(SCC(=O)Nc2cccc(S(N)(=O)=O)c2)nnc1C1CCCCC1 | 12.1% | 0.5%[56.1 µM] | x | -1.6% | 30.6% | 9.2%[2.33 µM]
COc1ccc(N2CCN(C(=O)c3ccc(Cl)c(S(=O)(=O)N4CCCC4)c3)CC2)cc1 | 70.8µM* | 3.7% | 5.5% | u | -1.1% | 39.8µM*
Cc1cc(/C=C(/C#N)c2nc3ccccc3[nH]2)c(C)n1-c1cc(C(=O)O)cc(C(=O)O)c1 | 39.8µM* | x | 0.4% | 25.1µM* | u | 12.6µM*
CC1=C(c2ccc(C)c(C)c2)S(=O)(=O)N=C1N1CCN(c2cccc(C)c2)C(C)C1 (stereo not drawn) | -6.3% | 5.7% | x | -2.0% | 40.1% | -8.8%[59 µM]
CCC(=O)Nc1ccc(S(=O)(=O)NCc2cccn2Cc2cccc(C)c2)cc1 | u | 8.8% | x | u | -25.2% | -5.7%[59 µM]
CCn1ccnc1CN1CCN(CCC(C)C)C(CCO)C1 (stereo not drawn) | -3.0% | 9.0% | -14.9% | -3.4% | 20.7% | 5.0%
SMILES | BAZ2B inh | TDP1 block | Sfp PPTase inh | JMJD2A Tudor | HP1b chromo inh | G9a block
O=C(Nc1cccc(C(=O)OCc2cc(=O)n3nc(C4CC4)sc3n2)c1)c1cccc(F)c1 | -5.6% | 3.8% | x | -28.8% | 17.6% | 4.7%[59 µM]
CCCN1CCC(NCc2cn(C)nc2-c2ccc(Oc3ccccc3)cc2)CC1 | -14.8% | 1.4% | -4.1% | -13.3% | 11.5% | 2.9%
O=S(=O)(CCCc1ccccc1)c1ncn[nH]1 | 5.7% | 3.9% | 3.6% | -32.4% | 9.7% | -7.7%
COc1cccc(Nc2nc(-c3sc(NC(=O)c4ccco4)nc3C)cs2)c1 | u | 5.3% | -13.3% | u | -31.8% | 39.8µM*
CCOc1ccc(S(=O)(=O)N(C)CC(=O)NCc2ccc3c(c2)OCO3)cc1 | -15.6% | x | 16.9% | -11.0% | 19.3% | -10.9%
CC(C)S(=O)(=O)C1=NSC2=NC(=O)/C(=C\c3ccc(-c4cccc(C(=O)O)c4)o3)C(=N)N21 | 79.4µM* | 2.5% | 14.1µM* | u | 10.5% | 39.8µM*
C(COC1CC2CC1C1C2CC2OC21)OC1CC2CC1C1C2CC2OC21 (stereo not drawn) | x | x | x | -9.7% | 5.8% | x
NS(=O)(=O)c1ccc(NC(=S)NC2CCCCC2)cc1 | -29.2% | 2.4% | 7.94µM* | -14.1% | -3.8% | 25.1µM*
CCOc1cc(/C=N/Nc2nc(=O)[nH]nc2C)ccc1O | -16.9% | 1.2% | 70.8µM* | u | 20.9% | 16.0%
CCN(CC)S(=O)(=O)c1ccc(C(=O)NCc2n[nH]c(=S)n2Cc2ccccc2)cc1 | -4.9% | 5.4% | -13.7% | 28.2µM* | 21.0% | u
COc1cccc2cc(C(=O)C3=C(O)C(=O)N(CCN(C)C)C3c3ccc(F)cc3)oc12 (stereo not drawn) | -10.9% | 6.1% | 6.1% | -30.8% | 24.1% | 50.1µM*
COc1cccc(NC(=S)N2CCn3cccc3C2c2cccnc2)c1 (stereo not drawn) | 50.1µM* | -6.1% | 9.1% | -19.9% | -6.2% | 28.2µM*
COC(=O)[C@@]1(Cc2ccc(F)cc2)[C@H]2c3cc(C(=O)N4CCCC4)n(Cc4cc(F)cc5c4OCOC5)c3C[C@H]2CN1C(=O)c1ccccc1 | x | 14.7% | 10.0% | x | x | x
COc1cc(OC)c(CN2CCc3c([nH]c4ccccc34)C2)cc1Br | u | x | 3.1% | u | -20.3% | u
COc1ccccc1NC(=O)c1ccc(NC(=O)COC(=O)C2(C)CC2(Cl)Cl)cc1 (stereo not drawn) | -7.4% | 2.8% | 14.4% | 79.4µM* | 2.9% | -3.5%[59 µM]
COc1ccc(OCCOCCN2CCN(C)CC2)cc1 | 50.1µM* | 4.3% | u | 17.8µM* | u | 22.4µM*
C=CCOc1ccc(C2/C(=C(\O)c3ccc4c(c3)CC(C)O4)C(=O)C(=O)N2CCN2CCOCC2)cc1OCC (stereo not drawn) | 79.4µM* | 5.8% | -9.5% | 35.5µM* | -12.8% | 20µM*

From PubChem
